Source: PubChem BioAssay AID1962 (The Scripps Research Institute Molecular Screening Center, 2009)
Hit rate of the full screen: of about 300,000 compounds, about 2,500 (0.83%) were called active. Many of the other results were omitted from the sample, so actives are more common in it than they were. Values without a mark were called inactive.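 How the source made its calls: active means inhibition above the mean of all tested compounds plus 3 SD, set per screening campaign (cut at about 24% in these data); inactive means the rest.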

system: tRNA 2'-phosphotransferase TPT1 (Candida albicans SC5314); assay: tRNA 2'-phosphotransferase blockers, C. albicans – biochemical, fluorescence polarization, primary screen (AID 1962); conditions: recombinant caTPT1, FP RNA substrate dephosphorylation; at 5 µM; active compounds read high;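 further: plate controls were DMSO alone for no effect and ferristatin control at 100 nM for full effect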

| SMILES | inhibition |
| --- | --- |
| CN(C)C(=O)N=NC(=O)N(C)C | -3.37% |
| COc1ccc(C2=NN(C(=O)c3cccnc3)C(c3ccccc3)C2)cc1 (centres undefined) | 3.29% |
| Cc1ccc(-n2c(SCC(=O)NCCC3=CCCCC3)nc3n[nH]c(C)c3c2=N)cc1Cl | 0.45% |
| Cc1[nH]c(C)c(S(=O)(=O)N2CCN(c3cccc(C(F)(F)F)c3)CC2)c1C(=O)N1CCCCC1 | -0.13% |
| CS(=O)(=O)c1ccc2c(c1)SC1=NC(=O)/C(=C/c3ccco3)C(=N)N12 | 62.9% (active) |
| CCOc1ccc(Oc2nc(C)cc(OC)n2)nn1 | -1.74% |
| Cc1ccc(-n2c(O)c(C=Nc3ccc(S(=O)(=O)Nc4ncccn4)cc3)c3ccccc3c2=O)cc1C | 1.02% |
| N#C/C(=C\c1ccc(N2CCOCC2)o1)C(=O)N1CCOCC1 | 153% (active) |
| COc1cc(/C=C2/SC(=S)N(Cc3ccccc3)C2=O)cc(OC)c1O | 89.8% (active) |
| CSCCC(NC(=O)c1ccc(Cl)cc1Cl)C(=O)NNC(=O)c1csc(N2CCOCC2)n1 (centres undefined) | 1.09% |
| NS(=O)(=O)c1cccc(NC(=O)CN2CCCc3ccccc32)c1 | 14.5% |
| COc1ccccc1C1SCCN1C(=O)c1ccc([N+](=O)[O-])cc1 (centres undefined) | 1.69% |
| Oc1ccc(/C=N/Nc2nc(-c3ccccc3F)nc3ccccc23)c(O)c1 | 24.8% (active) |
| CCOC(=O)c1c(NC(=S)Nc2ccccc2)sc2c1CCN(C)C2 | 53.5% (active) |
| CC1=NN(c2ccccc2)C(=O)C1C(=O)c1ccc([N+](=O)[O-])cc1 (centres undefined) | 0.3% |
| C=CCn1c(SCc2cccc(F)c2)nc2cc(C(=O)N3CCC(C(N)=O)CC3)ccc2c1=O | -3.32% |
| Fc1ccc2nc(Nc3nc4c(s3)CCCC4)sc2c1 | 24.1% (active) |
| CCOc1ccc2nc(N(CCCN(C)C)C(=O)c3ccc(C(=O)c4ccccc4)cc3)sc2c1 | -1.89% |
| C#CCOCCOCCOCCNc1nc(N2CCN(C(=O)CCCCCCCCCCNC(=O)[C@H]([C@@H](C)CC)n3cc(CCCCN=C(N)N)nn3)CC2)nc(N2CCN(C(=O)CCCCCCCCCCNC(=O)[C@H](CO)n3cc(CCCSC)nn3)CC2)n1 | -0.55% |
| CC(C)(C)C1C/C(=C/c2ccco2)C(=O)/C(=C/c2ccco2)C1 (centres undefined) | 71.8% (active) |

| SMILES | inhibition |
| --- | --- |
| COc1ccc(/C=N/NC(=O)c2cc(-c3cccc(C)c3)nc3ccccc23)cc1O | -4.75% |
| Cc1ccc(C(=O)C(=S)N2CCOCC2)cc1 | 0.27% |
| COc1ccc(/C=C2\SC(=S)N(CC(=O)NNC(=O)c3ccncc3)C2=O)cc1 | -4.74% |
| CCOCCn1[nH]c2ccccc2c1=O | -0.9% |
| COC1(C2=NCCN2)COc2ccccc2O1 (centres undefined) | -5.32% |
| COc1ccc(C(=O)CC(=O)c2ccc(C)cc2)c(O)c1 | -1.28% |
| O=C(C1CCCO1)N1CCN(C(=S)NC2CC2)CC1 (centres undefined) | -3.35% |
| COc1ccc(NS(=O)(=O)c2ccc(C)c(C(=O)N(C)Cc3ccc(OC)cc3OC)c2)cc1 | -1.13% |
| COC(=O)C1(S(=O)(=O)C2(C(=O)OC)CCCC2)CCCC1 | -0.48% |
| Cc1ccc(Nc2nc(C)cc(C)c2C(N)=O)cc1 | -2.11% |
| CCOC(=O)/C(C#N)=C/c1ccc(N2CCCCC2)cc1 | 116% (active) |
| Cc1cccc(COc2ccccc2/C=N/Nc2ccc([N+](=O)[O-])cc2)c1 | 92.1% (active) |
| COc1ccc(C(CCN(Cc2ccc(OC)c(OC)c2)C(=O)CCl)c2ccccc2)cc1 (centres undefined) | 2.12% |
| CC(C)NS(=O)(=O)c1ccc(NC(=O)c2cccnc2)cc1 | 6.23% |
| O=C1/C(=C\c2ccsc2)NC(=S)N1c1ccccc1 | 0.45% |
| COc1cccc(/C=C(/CC(=O)Nc2ccc(N3CCOCC3)cc2)c2nc3ccccc3s2)c1 | 9.31% |
| CC(C)(C)NC(=O)COC(=O)c1cc(Cl)ccc1[N+](=O)[O-] | -0.54% |
| CN(C)c1ccnc2sc(C(=O)c3ccccc3)c(N)c12 | 2.61% |
| OCC[C@H]1C[C@H](O)[C@@H](O)[C@]2(Cc3ccccc3CO2)O1 | 1.4% |
| COc1cccc(CNC(=O)C2CCCN(S(=O)(=O)N3CC(C)CC(C)C3)C2)c1 (centres undefined) | -2.25% |

| SMILES | inhibition |
| --- | --- |
| Cc1cc(/C=C2\SC(=O)N(C)C2=O)c(C)n1-c1cccc(C(=O)O)c1 | -0.06% |
| O=S(=O)(Nc1ccccc1)c1ccc(NS(=O)(=O)c2cccs2)cc1 | 3.09% |
| COc1ccccc1/C=N/Nc1nc(C)c(C(C)=O)s1 | 28% (active) |
| COc1ccccc1CC(=O)NCCc1c[nH]c2ccccc12 | -1.76% |
| CCN(CC)c1ccc(/C=N/NC(=O)c2cnccn2)c(O)c1 | 1.75% |
| CCOc1cc(NC(=O)c2ccccc2C(=O)O)c(OCC)cc1NC(=O)c1ccccc1F | 2.36% |
| Cc1ccc(-c2nn(-c3ccccc3)cc2/C=C2\SC(=S)N(CCCCCC(=O)O)C2=O)o1 | 49.2% (active) |
| CCOC(=O)c1cc(NC(=O)c2cccnc2)ccn1 | -2.33% |
| Fc1cc(F)c2nc(Nc3nc4c(F)cccc4s3)sc2c1 | -0.65% |
| COc1ccc(/C=C(\C#N)c2c[nH]c3ccccc23)cc1 | 0.42% |
| Cc1ccc2nc(-c3ccncc3)cc(C(=O)Nc3ccncc3)c2c1 | -2.29% |
| CCOC(=O)c1sc(=NC(=O)c2ccc(Br)cc2)n(C)c1C | -2.11% |
| O=C(NNC(=S)NC1CC2CCC1C2)c1ccc(Cl)cc1 (centres undefined) | -4.71% |
| N#CC1=C(N)Oc2c(ccc3cccnc23)C1c1ccncc1 (centres undefined) | 0.31% |
| CCN(CC)c1ccc(/C=N/Nc2nc(C)cc(C)n2)c(O)c1 | 25.2% (active) |
| C#CCOCCOCCOCCNc1nc(N2CCN(C(=O)CCCCCCCCCCNC(=O)Cn3cc(CCCCCN)nn3)CC2)nc(N2CCN(C(=O)CCCCCCCCCCNC(=O)[C@H](CO)n3cc(CCCSC)nn3)CC2)n1 | -0.6% |
| O=C(NC(Cc1ccc(O)cc1)C(=O)O)/C(=C/c1ccccc1)NC(=O)c1ccccc1 (centres undefined) | -2.71% |
| CCCCCCc1cc2cc(-c3nnc(-c4ccccc4)o3)c(=O)oc2cc1O | 133% (active) |
| C=CCn1c(COc2ccc(F)cc2)nnc1SCC(=O)Nc1cccc(S(N)(=O)=O)c1 | -5.67% |
